Inconclusive results are not listed. For part of these data: Measured potencies and affinities stand elsewhere. Activity calls are given as the source filed them. Unless noted, the rule behind the calls is not given here.
Tests used:
[1] = HepG2 cytotoxicity, primary screen, cytotoxicity control for P. falciparum antimalarial project, cell-based, ATP luminescence (AID 2303;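 active = inhibition above 50%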;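 note: 0% = DMSO wells and 100% = digitonin-killed cells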); settings: HepG2 viability, 24-48 h, at 10 µM, stronger effect = higher value
[2] = molecular target: L-lactate dehydrogenase (Plasmodium falciparum (isolate CDC / Honduras)) (UniProt Q27743); assay: PfLDH activity inhibition – cell lysate, 3D7 strain, counter-screen for P. falciparum growth inhibition project (AID 2304);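 note: 0% = vehicle and 100% = reference inhibitor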; settings: P. falciparum 3D7 crude extract, LDH APAD/NBT absorbance; at 2 µM; stronger effect = higher value
Sequence of L-lactate dehydrogenase (Plasmodium falciparum (isolate CDC / Honduras)) (Q27743 whole entry, looked up): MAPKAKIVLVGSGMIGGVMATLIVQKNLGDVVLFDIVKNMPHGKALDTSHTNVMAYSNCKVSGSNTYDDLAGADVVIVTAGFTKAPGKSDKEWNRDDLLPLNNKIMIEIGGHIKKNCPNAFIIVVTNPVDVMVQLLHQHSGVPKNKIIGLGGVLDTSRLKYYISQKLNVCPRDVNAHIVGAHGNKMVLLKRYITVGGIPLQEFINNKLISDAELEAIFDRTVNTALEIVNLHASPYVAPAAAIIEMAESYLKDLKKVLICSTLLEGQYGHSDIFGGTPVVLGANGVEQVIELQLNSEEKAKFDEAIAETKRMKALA

[3] = inhibition of 3D7 malaria parasite growth – strain 3D7 (AID 2306);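 note: 0% = DMSO wells and 100% = chloroquine plus artemisinin control wells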; settings: P. falciparum 3D7 erythrocytic growth, LDH absorbance, 72 h; at 2 µM; stronger effect = higher value
[4] = molecular target: Calcium-dependent protein kinase 1 (Plasmodium falciparum (isolate 3D7)) (UniProt P62344); assay: PfCDPK1 kinase inhibitors, biochemical, TCAMS library (AID 1159585; cut-off not given, nearly all actives have IC50 up to about 0.98 µM;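 note: inhibitors leave more ATP so luminescence rises with inhibition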); settings: recombinant PfCDPK1, Kinase-Glo ATP depletion luminescence
Sequence of Calcium-dependent protein kinase 1 (Plasmodium falciparum (isolate 3D7)) (P62344 whole entry, looked up): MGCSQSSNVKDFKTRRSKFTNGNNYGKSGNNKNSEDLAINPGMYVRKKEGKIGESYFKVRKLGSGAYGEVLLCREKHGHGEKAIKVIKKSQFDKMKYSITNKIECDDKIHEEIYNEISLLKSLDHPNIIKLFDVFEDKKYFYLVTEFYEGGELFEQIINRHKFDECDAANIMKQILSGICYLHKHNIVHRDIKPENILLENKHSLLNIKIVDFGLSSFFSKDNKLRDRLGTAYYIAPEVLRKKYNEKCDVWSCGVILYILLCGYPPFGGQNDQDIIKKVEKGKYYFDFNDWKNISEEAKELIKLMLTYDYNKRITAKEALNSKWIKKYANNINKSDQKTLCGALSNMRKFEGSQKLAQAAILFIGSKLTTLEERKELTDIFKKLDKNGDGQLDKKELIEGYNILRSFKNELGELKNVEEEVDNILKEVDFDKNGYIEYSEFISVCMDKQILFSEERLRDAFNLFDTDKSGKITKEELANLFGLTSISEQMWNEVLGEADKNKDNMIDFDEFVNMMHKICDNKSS

[5] = molecular target: Plasmodium falciparum protein kinase 6 (PK6, PF3D7_1337100) (UniProt Q8IDW1); assay: PfPK6 kinase inhibitors, biochemical, TCAMS library (AID 1159586); settings: recombinant PfPK6, Kinase-Glo ATP depletion luminescence
Sequence of Plasmodium falciparum protein kinase 6 (PK6, PF3D7_1337100) (Q8IDW1 1-305): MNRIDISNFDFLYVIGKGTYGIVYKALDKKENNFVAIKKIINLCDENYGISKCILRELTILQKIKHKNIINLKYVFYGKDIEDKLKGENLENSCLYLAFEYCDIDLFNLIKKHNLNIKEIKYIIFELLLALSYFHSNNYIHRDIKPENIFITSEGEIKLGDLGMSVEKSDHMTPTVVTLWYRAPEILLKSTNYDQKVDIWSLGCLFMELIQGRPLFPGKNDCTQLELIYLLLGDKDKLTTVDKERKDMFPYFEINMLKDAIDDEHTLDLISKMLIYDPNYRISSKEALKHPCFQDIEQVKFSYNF

[6] = molecular target: Protein kinase 7 (PK7), Plasmodium falciparum 3D7 (PF3D7_0213400) (UniProt Q7YTF7); assay: inhibition of Plasmodium PK7 catalytic activity – biochemical, TCAMS antimalarial set, Kinase-Glo luminescence (AID 1159587); settings: recombinant PfPK7, Kinase-Glo ATP depletion luminescence
Sequence of Protein kinase 7 (PK7), Plasmodium falciparum 3D7 (PF3D7_0213400) (Q7YTF7 1-343): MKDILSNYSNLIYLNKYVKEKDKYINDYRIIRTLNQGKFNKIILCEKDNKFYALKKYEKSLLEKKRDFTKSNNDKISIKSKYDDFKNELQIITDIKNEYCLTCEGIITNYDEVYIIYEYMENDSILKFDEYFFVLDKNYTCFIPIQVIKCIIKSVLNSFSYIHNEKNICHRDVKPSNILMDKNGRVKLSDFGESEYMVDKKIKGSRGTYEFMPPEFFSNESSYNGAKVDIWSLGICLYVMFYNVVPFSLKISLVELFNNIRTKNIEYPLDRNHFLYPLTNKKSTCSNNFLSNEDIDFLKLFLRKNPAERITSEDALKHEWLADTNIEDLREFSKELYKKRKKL

[7] = molecular target: Calcium-dependent protein kinase 4 (Plasmodium falciparum (isolate 3D7)) (UniProt Q8IBS5); assay: PfCDPK4 kinase inhibitors, biochemical, TCAMS library (AID 1159588; cut-off not given, nearly all actives have IC50 up to about 0.91 µM); settings: recombinant PfCDPK4, Kinase-Glo ATP depletion luminescence
Sequence of Calcium-dependent protein kinase 4 (Plasmodium falciparum (isolate 3D7)) (Q8IBS5 whole entry, looked up): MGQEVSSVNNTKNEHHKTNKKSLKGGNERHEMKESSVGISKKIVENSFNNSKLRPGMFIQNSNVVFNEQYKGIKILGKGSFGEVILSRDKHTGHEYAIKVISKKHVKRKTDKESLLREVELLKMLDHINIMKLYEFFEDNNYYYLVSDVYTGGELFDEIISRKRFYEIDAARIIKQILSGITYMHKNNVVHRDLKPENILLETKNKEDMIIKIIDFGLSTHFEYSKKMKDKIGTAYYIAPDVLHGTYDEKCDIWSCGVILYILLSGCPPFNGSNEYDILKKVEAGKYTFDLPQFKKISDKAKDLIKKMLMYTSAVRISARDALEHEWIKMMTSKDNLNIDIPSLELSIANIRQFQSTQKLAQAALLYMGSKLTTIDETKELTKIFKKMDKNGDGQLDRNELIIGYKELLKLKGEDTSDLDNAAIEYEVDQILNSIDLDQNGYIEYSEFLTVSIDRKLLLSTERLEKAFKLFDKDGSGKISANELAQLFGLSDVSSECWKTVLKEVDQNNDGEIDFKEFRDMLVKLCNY

[8] = growth inhibition of DIPG glioma cells, dose response, cell-based, SU-DIPG-XIII, MIPE4.0, CellTiter-Glo, qHTS (AID 1347061; cut-off not given, nearly all actives have AC50 up to about 37 µM;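 note: cells exposed to compound for 48 hours before readout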); settings: SU-DIPG-XIII viability, CellTiter-Glo ATP luminescence
[9] = growth inhibition of DIPG glioma cells, dose response, cell-based, JHH-DIPG-1, MIPE4.0, CellTiter-Glo, qHTS (AID 1347062; cut-off not given, nearly all actives have AC50 up to about 27 µM;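 note: cells exposed to compound for two days before readout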); settings: JHH-DIPG-1 viability, CellTiter-Glo ATP luminescence
[10] = growth inhibition of DIPG glioma cells, dose response, cell-based, SU-DIPG-IV, MIPE4.0, CellTiter-Glo, qHTS (AID 1347063; cut-off not given, nearly all actives have AC50 up to about 30 µM;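 note: compound exposure lasted 48 hours before the viability readout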); settings: SU-DIPG-IV viability, CellTiter-Glo ATP luminescence
[11] = growth inhibition of DIPG glioma cells, dose response, cell-based, SU-DIPG-XIII, MIPE5.0, CellTiter-Glo, qHTS (AID 1347064; cut-off not given, nearly all actives have AC50 up to about 23 µM;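 note: cells exposed to compound for 48 hours before the viability read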); settings: SU-DIPG-XIII viability, CellTiter-Glo ATP luminescence
[12] = SU-DIPG-XXV glioma cell viability, MIPE5.0 library, qHTS (AID 1347068; cut-off not given, nearly all actives have IC50 up to about 30 µM;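 note: cells exposed to compound for 48 hours before viability readout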)
[13] = antimalarial activity against Dd2 strain (AID 2302;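 active = growth inhibition above 50% at the single 2 µM test dose, taken to imply half-maximal potency below 2 µM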;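 note: 0% = DMSO untreated growth and 100% = chloroquine plus artemisinin killed control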); settings: P. falciparum Dd2 in RBCs, LDH growth readout, 72 h; at 2 µM; stronger effect = higher value

CC(C)C(=O)NC(NC(=S)Nc1ccc(Br)cc1)C(Cl)(Cl)Cl (centres undefined)
active: growth inhibition [3] 93%
inactive: inhibition [1] -5% | inhibition [2] 3% | outcome [4] | outcome [5] | outcome [6] | outcome [7]

COc1ccc(Cl)cc1N1CCN(CCCNC(=O)c2ccc(-c3nc4c(C)cccc4[nH]3)s2)CC1
inactive: inhibition [1] -2% | inhibition [2] 5% | outcome [4] | outcome [5] | outcome [6] | outcome [7]
active: growth inhibition [3] 98%

COc1cc(OC)cc(C(=O)Nc2nc(-c3ccc(NC(=O)c4ccccc4)cc3)cs2)c1
inactive: inhibition [1] 16% | inhibition [2] -1% | outcome [4] | outcome [5] | outcome [6] | outcome [7]
active: growth inhibition [3] 88%

O=C(Nc1cccc(-c2nn3ccccc3c2-c2ccnc(Nc3cccc(F)c3)n2)c1)C1CCCCC1
active: growth inhibition [3] 85%
inactive: inhibition [1] 44% | inhibition [2] 3% | outcome [4] | outcome [5] | outcome [6] | outcome [7]

COc1cc(Cc2cnc(N)nc2N)ccc1OCc1csc(-c2ccc(Cl)cc2)n1
inactive: inhibition [1] 39% | inhibition [2] 2% | outcome [4] | outcome [5] | outcome [6] | outcome [7]
active: growth inhibition [3] 93%

O=C(Nc1nccs1)c1sc2ccccc2c1O
inactive: inhibition [1] -2% | inhibition [2] -1% | outcome [4] | outcome [5] | outcome [6] | outcome [7]
active: growth inhibition [3] 96%

Oc1cc(-c2nc(-c3ccccc3)[nH]c2-c2ccncc2)ccc1Cl
active: AC50 [8] 16.6 µM | AC50 [9] 13.2 µM | AC50 [10] 2.35 µM | AC50 [11] 9.34 µM | IC50 [12] 23.5 µM

CC(C)(CNCc1ccc(C(F)(F)F)cc1)c1nc(-c2ccc(Cl)c(O)c2)c(-c2ccnc(N)n2)[nH]1
inactive: growth inhibition [13] 37% | inhibition [1] 32% | inhibition [2] -2% | outcome [5] | outcome [6] | outcome [7]
active: growth inhibition [3] 101%

COc1ccc(-c2cnc3ccc(NCCCO)nn23)cc1OC
inactive: inhibition [1] 9% | inhibition [2] -1% | outcome [5] | outcome [6] | outcome [7]
active: growth inhibition [13] 90% | growth inhibition [3] 98%

CN1CCN(c2ccc(Nc3ncc(Cl)c(Nc4cccnc4C(N)=O)n3)cc2)CC1
active: growth inhibition [13] 97% | inhibition [1] 99% | growth inhibition [3] 95%
inactive: inhibition [2] -1% | outcome [5] | outcome [6] | outcome [7]

Cc1ccc(Nc2nc3cc(N(C)c4ccnc(Nc5cccc(CCS(C)(=O)=O)c5)n4)ccc3n2C)cc1
inactive: inhibition [2] 4% | outcome [5] | outcome [6] | outcome [7]
active: growth inhibition [13] 73% | inhibition [1] 78% | growth inhibition [3] 99%

c1ccc(Oc2ccc(Nc3ccnc4cc(-c5ccc(CNCCN6CCOCC6)o5)ccc34)cc2)cc1
active: growth inhibition [13] 99% | growth inhibition [3] 99%
inactive: inhibition [1] 20% | inhibition [2] -3% | outcome [5] | outcome [6] | outcome [7]

CN(C)CCNCc1ccc(-c2ccc3c(Nc4ccc(Oc5ccccc5)cc4)ccnc3c2)o1
active: growth inhibition [13] 99% | growth inhibition [3] 100%
inactive: inhibition [1] 19% | inhibition [2] 2% | outcome [5] | outcome [6] | outcome [7]

CC(C)(CNCc1ccc(Cl)cc1)c1nc(-c2ccc(Cl)c(O)c2)c(-c2ccncc2)[nH]1
inactive: inhibition [2] 5% | outcome [5] | outcome [6] | outcome [7]
active: growth inhibition [13] 98% | inhibition [1] 86% | growth inhibition [3] 101%

COCCNCc1cccc(-c2ccc3c(Nc4ccc(Oc5ccccc5)cc4)ccnc3c2)c1
inactive: inhibition [1] 25% | inhibition [2] 2% | outcome [5] | outcome [6] | outcome [7]
active: growth inhibition [13] 99% | growth inhibition [3] 101%

CC(C)(C)CNCC(C)(C)c1nc(-c2ccc(Cl)c(O)c2)c(-c2ccncc2)[nH]1
active: growth inhibition [13] 98% | growth inhibition [3] 101%
inactive: inhibition [1] 42% | inhibition [2] 5% | outcome [5] | outcome [6] | outcome [7]

O=C(NC1CC1)c1ccc(Nc2nccc(-c3c(-c4cccc(NC(=O)c5c(F)cccc5F)c4)nn4ccccc34)n2)cc1
active: growth inhibition [13] 96% | inhibition [1] 84% | growth inhibition [3] 94%
inactive: inhibition [2] -1% | outcome [5] | outcome [6] | outcome [7]

CN(C)Cc1ccc(-c2ccc3c(Nc4ccc(Oc5ccccn5)cc4)ccnc3c2)o1
inactive: inhibition [1] 18% | inhibition [2] 1% | outcome [5] | outcome [6] | outcome [7]
active: growth inhibition [13] 100% | growth inhibition [3] 101%

CCOC(=O)c1cccc(NC(=O)Nc2cccc(-c3ncc(OCCCN)c4c3nc(-c3nonc3N)n4CC)c2)c1
active: growth inhibition [13] 98% | growth inhibition [3] 100%
inactive: inhibition [1] 16% | inhibition [2] 2% | outcome [5] | outcome [6] | outcome [7]

Nc1ncc(-c2cn[nH]c2)cc1-c1nc2ncc(Cl)cc2[nH]1
inactive: inhibition [1] 40% | inhibition [2] 1% | outcome [5] | outcome [6] | outcome [7]
active: growth inhibition [13] 70% | growth inhibition [3] 100%

CS(=O)(=O)Nc1cccc(-c2cnc3[nH]cc(-c4cccc(CN)c4)c3c2)c1
inactive: inhibition [1] 25% | inhibition [2] -2% | outcome [5] | outcome [6] | outcome [7]
active: growth inhibition [13] 82% | growth inhibition [3] 96%

CN(C(=O)c1cc2c(-c3cncnc3)cccc2[nH]1)c1ccccc1
inactive: inhibition [1] 1% | inhibition [2] 0% | outcome [5] | outcome [6] | outcome [7]
active: growth inhibition [13] 99% | growth inhibition [3] 92%

CC(C)(CNCc1ccc(F)c(F)c1)c1nc(-c2ccc(Cl)c(O)c2)c(-c2ccncc2)[nH]1
inactive: inhibition [2] 2% | outcome [5] | outcome [6] | outcome [7]
active: growth inhibition [13] 89% | inhibition [1] 74% | growth inhibition [3] 102%

— PubChem BioAssay
